Assay outcomes from PubChem.
The list is not random: actives were taken first. Their share in the collection is about 27%.
CYP2C9 inhib: blockers of cytochrome P450 2C9 activity – biochemical, luminescence, ADME assay, primary screen | P11712 | CYP2C9 Supersomes, luciferin-H conversion | inhibition, % at 5 µM | actives 20% (n = 96,000);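 active = blocking of liver enzyme CYP2C9 beyond about 50% at 5 µM, limit read from the data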
CYP2C9 activ: human CYP2C9 activators, primary screen, biochemical, luminescence. Cytochrome P450 2C9 (Homo sapiens), P11712. AID 1024, 2008. actives 1.4% (n = 96,000). activation factor at 5 µM. recombinant CYP2C9, luciferin-H conversion; active compounds read high; factor 1 = untreated enzyme, 0 = blocked;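 active = activation factor of 2 or more for CYP2C9 at a 5 µM dose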;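 note: 0 = sulfaphenazole-blocked wells and 1 = vehicle-only wells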
CYP2C19 inh: blockers of cytochrome P450 2C19 activity – biochemical, luminescence, ADME assay, primary screen; P33261; CYP2C19 Supersomes, luciferin-H EGE luminescence, 30 min; inhibition, % at 5 µM; actives 21% (n = 96,000);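 active = CYP2C19 inhibition above a set limit at 5 µM in the primary screen, cut at about 50% in these data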;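 note: plate controls were negative control wells for no effect and 2.5 mM tranylcypromine positive control for full effect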
Pyk2 oligo antag: antagonists of Pyk2 self-association, primary screen, Q293 cells, FERM NanoBiT luminescence, HTS. active compounds read low. actives 0.83% (n = 99,000). z-score (the deposit names both 25 µM and 10 µM). Protein-tyrosine kinase 2-beta (Homo sapiens), Q14289;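 active = Z-score of -3 or lower, scaled per plate to the spread of control and sample wells; inactive = z-score above -3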;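 note: negative z-score means lost luminescence so less FERM oligomerization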
CYP2C19 act: human CYP2C19 activators, primary screen, biochemical, luminescence; recombinant CYP2C19, luciferin-H EGE luminescence; active compounds read high; 0 = fully inhibited enzyme, 1 = untreated enzyme; activation factor at 5 µM; 96,000 tested, under 10 active; AID 1025, 2008;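 active = activation factor of at least 2 at 5 µM in the primary screen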;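 note: 0 = wells with 2.5 mM tranylcypromine and 1 = vehicle-only wells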
Cav32 inh: Cav3.2 calcium influx blockers – cell-based, Fluo-4 calcium fluorescence, FDSS, MLSMR library, primary screen; Cav3.2-expressing cells; active compounds read low; B-score at 10 µM; actives 4% (n = 100,000); AID 449739, 2010;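 active = single-dose well whose peak fluorescence ratio is a statistical outlier from its plate by either plate-standardised score or position-corrected B-score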
Target sequence (O95180 whole entry, looked up): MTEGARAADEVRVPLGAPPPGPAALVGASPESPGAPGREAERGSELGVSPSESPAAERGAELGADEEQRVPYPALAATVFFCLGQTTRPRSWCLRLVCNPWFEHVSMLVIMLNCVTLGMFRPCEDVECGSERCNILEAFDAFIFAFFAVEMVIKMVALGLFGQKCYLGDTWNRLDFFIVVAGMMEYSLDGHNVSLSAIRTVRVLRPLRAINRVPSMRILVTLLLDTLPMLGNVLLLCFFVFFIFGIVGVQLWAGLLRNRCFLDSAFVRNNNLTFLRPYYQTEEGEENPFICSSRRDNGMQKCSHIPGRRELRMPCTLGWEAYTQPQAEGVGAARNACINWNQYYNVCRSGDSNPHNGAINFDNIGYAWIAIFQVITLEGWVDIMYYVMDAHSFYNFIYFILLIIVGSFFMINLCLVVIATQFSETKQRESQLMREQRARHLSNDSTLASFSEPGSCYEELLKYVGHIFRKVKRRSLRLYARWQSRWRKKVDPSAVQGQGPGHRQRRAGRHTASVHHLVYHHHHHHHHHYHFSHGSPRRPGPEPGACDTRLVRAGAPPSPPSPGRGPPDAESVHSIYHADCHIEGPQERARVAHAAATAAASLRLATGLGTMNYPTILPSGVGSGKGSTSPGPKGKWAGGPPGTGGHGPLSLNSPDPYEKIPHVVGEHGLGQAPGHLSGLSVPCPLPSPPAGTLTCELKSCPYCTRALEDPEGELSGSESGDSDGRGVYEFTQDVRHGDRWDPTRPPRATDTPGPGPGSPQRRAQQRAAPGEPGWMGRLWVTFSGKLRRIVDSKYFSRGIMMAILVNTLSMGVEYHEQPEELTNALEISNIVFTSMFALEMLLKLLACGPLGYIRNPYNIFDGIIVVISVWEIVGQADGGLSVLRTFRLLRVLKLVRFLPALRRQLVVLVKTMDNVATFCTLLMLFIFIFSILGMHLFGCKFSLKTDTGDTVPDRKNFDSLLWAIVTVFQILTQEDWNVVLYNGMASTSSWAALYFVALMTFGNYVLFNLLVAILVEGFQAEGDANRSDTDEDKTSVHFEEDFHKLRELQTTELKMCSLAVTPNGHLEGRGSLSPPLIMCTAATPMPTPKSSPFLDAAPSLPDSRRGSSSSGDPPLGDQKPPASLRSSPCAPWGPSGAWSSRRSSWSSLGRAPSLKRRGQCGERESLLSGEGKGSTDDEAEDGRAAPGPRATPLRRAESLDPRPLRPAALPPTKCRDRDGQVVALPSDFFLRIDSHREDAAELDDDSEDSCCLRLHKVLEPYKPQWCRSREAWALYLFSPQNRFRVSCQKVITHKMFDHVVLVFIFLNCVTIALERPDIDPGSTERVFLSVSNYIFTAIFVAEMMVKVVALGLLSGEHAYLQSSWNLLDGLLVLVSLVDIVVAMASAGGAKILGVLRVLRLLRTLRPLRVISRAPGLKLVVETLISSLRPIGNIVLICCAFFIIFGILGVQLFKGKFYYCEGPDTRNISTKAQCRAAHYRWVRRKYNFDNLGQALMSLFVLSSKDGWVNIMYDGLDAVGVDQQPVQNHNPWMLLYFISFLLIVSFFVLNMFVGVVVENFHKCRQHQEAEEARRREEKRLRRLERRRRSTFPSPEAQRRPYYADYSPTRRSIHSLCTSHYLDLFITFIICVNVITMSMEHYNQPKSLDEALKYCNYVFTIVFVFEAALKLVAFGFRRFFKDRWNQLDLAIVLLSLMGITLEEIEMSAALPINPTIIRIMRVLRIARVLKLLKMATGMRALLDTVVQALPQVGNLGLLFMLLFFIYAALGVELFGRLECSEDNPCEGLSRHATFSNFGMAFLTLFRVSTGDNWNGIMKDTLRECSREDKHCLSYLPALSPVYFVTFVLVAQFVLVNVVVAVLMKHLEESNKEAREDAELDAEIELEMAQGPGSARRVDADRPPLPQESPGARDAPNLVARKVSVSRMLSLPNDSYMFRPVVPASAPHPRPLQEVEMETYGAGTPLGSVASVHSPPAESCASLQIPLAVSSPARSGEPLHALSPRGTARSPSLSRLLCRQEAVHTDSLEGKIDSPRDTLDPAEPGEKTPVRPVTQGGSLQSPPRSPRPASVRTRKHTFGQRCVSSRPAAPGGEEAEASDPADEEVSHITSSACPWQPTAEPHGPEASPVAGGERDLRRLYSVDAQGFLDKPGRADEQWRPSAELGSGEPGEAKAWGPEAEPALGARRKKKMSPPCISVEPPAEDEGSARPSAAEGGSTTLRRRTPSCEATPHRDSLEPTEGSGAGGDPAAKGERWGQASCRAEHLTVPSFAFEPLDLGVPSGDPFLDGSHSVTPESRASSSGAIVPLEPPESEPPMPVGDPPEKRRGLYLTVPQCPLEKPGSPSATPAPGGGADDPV
Numbers without * were called inactive; / = no result shown.

SMILES | CYP2C9 inhib | CYP2C9 activ | CYP2C19 inh | Pyk2 oligo antag | CYP2C19 act | Cav32 inh
CS(=O)(=O)c1ccc(C2=C(c3ccccc3)C(=O)OC2)cc1 | / | / | / | / | / | 0.43
O=C(O)Cn1cc(C(=O)c2ccccc2)c2ccccc21 | -2 | 1 | -8 | 1.3 | 1.1 | -0.03
CC/C(=C\C=C\[C@@H]1C=C[C@@H]2CCC[C@H]2[C@@H]1C(=O)c1ccc[nH]1)[C@@H]1O[C@@H]([C@@H](C)C(=O)O)CC[C@@H]1C | / | / | / | / | / | -8.5*
O=C(Cn1cc(C(=O)c2ccccc2F)c2ccccc21)NCc1ccco1 | 26 | 0.7 | 12 | -3.2* | 0.9 | -0.3
CC(C)C/C(=N/O)c1c[nH]c2ccccc12 | 59* | 0.4 | 77* | -0.37 | 0.2 | -3
C=CCn1c(O)c(C(C)=NCCO)c(=O)[nH]c1=O | 5 | 1 | -2 | 0.33 | 1 | 0.039
CN1CCc2nc(N)c(C#N)c(-c3ccccc3)c2C1 | -10 | 1.1 | -11 | 1.2 | 1.1 | /
Clc1cccc(C2NCCc3[nH]cnc32)c1 (stereo not drawn) | 0 | 1 | -2 | 0.55 | 1 | /
COC(=O)CSC1=NP(=S)(SCC(=O)OC)N2CCCC2=C1C#N (stereo not drawn) | 33 | 0.7 | 49 | 0.7 | 0.5 | 1.5
O/N=C1/C(=C\c2ccccc2)N2CCC1CC2 | 35 | 0.7 | 83* | -0.85 | 0.2 | 0.11
CN1C(=O)N(C)C(=O)C2(Cc3ccccc3N3CCOCC32)C1=O (stereo not drawn) | -2 | 1 | 98* | 0.59 | 0 | -0.46
O=C(c1ccco1)c1cn(Cc2ccccc2Cl)c2ccccc12 | 89* | 0.1 | -27 | -0.39 | 1.3 | -6*
Cc1ccc(C(=O)C2(C)N(O)C(C)C(c3cccs3)=[N+]2[O-])cc1 (stereo not drawn) | 56* | 0.4 | 30 | -0.68 | 0.7 | 0.76
CC(C)C(=O)c1cn(Cc2ccc(C#N)cc2)c2ccccc12 | / | / | / | -0.12 | / | -5.6*
COc1ccc(CN2CCN(C(=O)COc3cccc(C)c3)CC2)c(OC)c1 | -3 | 1 | 12 | 1.7 | 0.9 | 0.85
COc1ccccc1-n1c(O)c(C=Nc2c(C)n(C)n(-c3ccccc3)c2=O)c(=O)[nH]c1=O | -13 | 1.1 | -1 | -0.34 | 1 | -0.16
N#Cc1ccccc1Cn1cc(C(=O)c2ccco2)c2ccccc21 | 56* | 0.4 | 66* | -1 | 0.3 | -6.1*
Cc1cc2c(C(C)C)c(O)c(O)c(C=O)c2c(O)c1-c1c(C)cc2c(C(C)C)c(O)c(O)c(C=O)c2c1O | / | / | / | / | / | -3.2
COc1ccc(OC)c(CN2CCN(C(=O)COc3cccc(C)c3)CC2)c1 | 40 | 0.6 | 62* | 1.2 | 0.4 | -1.9
CN(C)P(=NC(=S)c1cccn1C)(N(C)C)N(C)C | -25 | 1.3 | -5 | -0.19 | 1 | -0.15
O=C(COc1ccc(S(=O)(=O)N2CCCCC2)cc1)N1CCN(Cc2ccccc2)CC1 | 11 | 0.9 | 2 | 1.5 | 1 | /
CCC(=O)c1cn(Cc2ccccc2C#N)c2ccccc12 | 52* | 0.5 | 76* | -1.6 | 0.2 | -1.9
O=C(c1ccco1)c1cn(Cc2ccccc2)c2ccccc12 | 93* | 0.1 | 93* | -0.23 | 0.1 | -2.5
C=C(C)[C@@]12OC3(c4ccccc4)O[C@@H]1C1[C@@H]4O[C@]4(CO)[C@@H](O)[C@]4(O)C(=O)C(C)=C[C@H]4[C@@]1(O3)[C@H](C)[C@H]2OC(=O)/C=C/C=C/c1ccccc1 (stereo partly drawn) | / | / | / | / | / | -4.4*
CN(C)CCOC(=O)c1cn(Cc2ccccc2)c2ccccc12 | 13 | 0.9 | 23 | -0.77 | 0.8 | /
SMILES | CYP2C9 inhib | CYP2C9 activ | CYP2C19 inh | Pyk2 oligo antag | CYP2C19 act | Cav32 inh
C=CCn1c(O)c(C(=O)CCCCCC)c(=O)[nH]c1=O | 57* | 0.4 | 5 | 1.3 | 0.9 | -0.99
O=C1NC(=O)C2(Cc3ccccc3N3CCCC32)C(=O)N1c1cccc(Cl)c1 (stereo not drawn) | 16 | 0.8 | 11 | -1.5 | 0.9 | -3
CCCCCCN=C(C)c1c(O)n(CCCC)c(=O)[nH]c1=O | 66* | 0.3 | 55* | -1.5 | 0.5 | -1.2
N#Cc1ccccc1Cn1cc(C(=O)C2CC2)c2ccccc21 | 17 | 0.8 | 31 | -0.53 | 0.7 | -0.15
CCn1cc(C(=O)c2cccs2)c2ccccc21 | -209 | 3.1* | 11 | 0.23 | 0.9 | -1.3
CCOc1ccc(Br)c(C2(O)CC(C)N(C)CC2C)c1 (stereo not drawn) | -18 | 1.2 | -11 | 0.53 | 1.1 | /
O=C(COc1ccc(Br)cc1)N1CCN(Cc2ccncc2)CC1 | 63* | 0.4 | 83* | 0.57 | 0.2 | -0.82
COC(=O)C1=CCCN(C)C1 | / | / | / | / | / | 2.2
CN1CCc2nc(SCC(=O)OC(C)(C)C)c(C#N)cc2C1 | 22 | 0.8 | 71* | 1.1 | 0.3 | 0.56
O=C1NC(=S)NC(=O)C12C(c1ccc(F)cc1)NC(=S)NC2c1ccc(F)cc1 (stereo not drawn) | -13 | 1.1 | -21 | 1.5 | 1.2 | -0.23
CCCCn1c(O)c(C(C)=NCCCN(CC)CC)c(=O)[nH]c1=O | 12 | 0.9 | -1 | 1.9 | 1 | -0.0096
Cc1cccc(OCC(=O)N2CCN(Cc3ccncc3)CC2)c1 | 88* | 0.1 | 92* | 0.55 | 0.1 | -0.35
CC(C(=O)c1cn(C)c2ccccc12)c1ccccc1 (stereo not drawn) | -90 | 1.9 | 17 | -0.74 | 0.8 | -0.92
CC(C(=O)c1c[nH]c2ccccc12)N1CCSCC1 (stereo not drawn) | 15 | 0.8 | 40 | 0.13 | 0.6 | -1.3
CC1(C)CC(=O)C(C=NCCN2CCN(C(=O)Cc3ccc(Cl)cc3)CC2)=C(O)C1 | 63* | 0.4 | 90* | 0.38 | 0.1 | 0.8
